# Measured values reported in the supplement of paper PMC10849652.
# The full data set covers some 7,900 targets. This sample favours those with a hit. About 0.6% of all pairs of compound and target were hits. Values without a mark were called inactive.
# Key:
# Assay in all cases: log2 fold change, soluble protein after heating vs DMSO (PISA); higher = thermal stabilisation; K562 cells, 10 uM, 30 min; active = over 0.2 and 3.5 SD of the protein, either way, in both replicates (recomputed)
# [1] = compound: CS(=O)(=O)c1ccc(-c2cnc(N)c(C(=O)Nc3ccccc3)n2)cc1
# Summary of the method: (§1)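 K562 cells at 2×10^6 cells/mL were exposed to 10 μM compound for 30 min, then aliquots were heated for 3 min across 48°C-58°C, pooled, and extracted in PBS containing 0.5% NP-40 at 4°C. The supernatant after 21,000xg for 90 min was taken as soluble protein and measured by TMTpro 16plex LC-MS/MS with channel sums equalised. Thermal stability is reported relative to control samples, with values from duplicates. Fold changes are given on a log2 scale.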
# crizotinib = compound: C[C@@H](Oc1cc(-c2cnn(C3CCNCC3)c2)cnc1N)c1c(Cl)ccc(F)c1Cl [crizotinib]
# Summary of the method: as §1
# [2] = compound: C[C@@H]1COCCN1C2=NC(=NC(=C2)C3(CC3)S(=O)(=O)C)C4=C5C=CNC5=CC=C4
# Summary of the method: as §1
# [3] = compound: C[C@H](C1=CC=C(C=C1)C(=O)NC2=C3C=CNC3=NC=C2)N
# Summary of the method: as §1
# duvelisib = compound: C[C@H](Nc1ncnc2nc[nH]c12)c1cc2cccc(Cl)c2c(=O)n1-c1ccccc1 [duvelisib]
# Summary of the method: as §1
# gandotinib = compound: Cc1cc(Nc2cc(CN3CCOCC3)c3nc(C)c(Cc4ccc(Cl)cc4F)n3n2)n[nH]1 [gandotinib]
# Summary of the method: as §1
# tozasertib = compound: Cc1cc(Nc2cc(N3CCN(C)CC3)nc(Sc3ccc(NC(=O)C4CC4)cc3)n2)n[nH]1 [tozasertib]
# Summary of the method: as §1
# [4] = compound: Cc1cc(SCc2sc(-c3ccc(C(F)(F)F)cc3)nc2C)ccc1OCC(=O)O
# Summary of the method: as §1
# doramapimod = compound: Cc1ccc(-n2nc(C(C)(C)C)cc2NC(=O)Nc2ccc(OCCN3CCOCC3)c3ccccc23)cc1 [doramapimod]
# Summary of the method: as §1
# ispinesib = compound: Cc1ccc(C(=O)N(CCCN)[C@@H](c2nc3cc(Cl)ccc3c(=O)n2Cc2ccccc2)C(C)C)cc1 [ispinesib]
# Summary of the method: as §1
# Sequence of UniProt P11310 (P11310 whole entry, looked up): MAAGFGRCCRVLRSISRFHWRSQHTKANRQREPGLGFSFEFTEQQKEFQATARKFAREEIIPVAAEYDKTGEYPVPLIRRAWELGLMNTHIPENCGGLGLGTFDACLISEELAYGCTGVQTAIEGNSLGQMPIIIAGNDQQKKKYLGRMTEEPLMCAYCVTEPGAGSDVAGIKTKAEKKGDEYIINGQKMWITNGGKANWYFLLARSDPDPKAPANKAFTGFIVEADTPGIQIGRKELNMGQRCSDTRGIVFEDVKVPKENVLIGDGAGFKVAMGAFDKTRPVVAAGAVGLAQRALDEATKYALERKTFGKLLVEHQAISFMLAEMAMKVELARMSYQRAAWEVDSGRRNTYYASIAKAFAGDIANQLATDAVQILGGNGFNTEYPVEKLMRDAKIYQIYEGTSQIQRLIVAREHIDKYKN
# Sequence of UniProt Q9NRZ7 (Q9NRZ7 whole entry, looked up): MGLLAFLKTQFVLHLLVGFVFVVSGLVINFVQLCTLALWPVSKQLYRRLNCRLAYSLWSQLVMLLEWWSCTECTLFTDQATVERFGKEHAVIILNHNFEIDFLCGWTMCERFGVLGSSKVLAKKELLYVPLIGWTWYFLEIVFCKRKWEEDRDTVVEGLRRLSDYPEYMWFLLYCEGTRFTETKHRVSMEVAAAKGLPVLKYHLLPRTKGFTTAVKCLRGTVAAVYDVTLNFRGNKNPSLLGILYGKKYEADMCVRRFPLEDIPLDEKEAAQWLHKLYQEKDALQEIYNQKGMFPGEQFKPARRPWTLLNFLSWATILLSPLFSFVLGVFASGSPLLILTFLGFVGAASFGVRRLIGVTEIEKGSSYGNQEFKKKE
# Sequence of UniProt Q8WV93 (Q8WV93 whole entry, looked up): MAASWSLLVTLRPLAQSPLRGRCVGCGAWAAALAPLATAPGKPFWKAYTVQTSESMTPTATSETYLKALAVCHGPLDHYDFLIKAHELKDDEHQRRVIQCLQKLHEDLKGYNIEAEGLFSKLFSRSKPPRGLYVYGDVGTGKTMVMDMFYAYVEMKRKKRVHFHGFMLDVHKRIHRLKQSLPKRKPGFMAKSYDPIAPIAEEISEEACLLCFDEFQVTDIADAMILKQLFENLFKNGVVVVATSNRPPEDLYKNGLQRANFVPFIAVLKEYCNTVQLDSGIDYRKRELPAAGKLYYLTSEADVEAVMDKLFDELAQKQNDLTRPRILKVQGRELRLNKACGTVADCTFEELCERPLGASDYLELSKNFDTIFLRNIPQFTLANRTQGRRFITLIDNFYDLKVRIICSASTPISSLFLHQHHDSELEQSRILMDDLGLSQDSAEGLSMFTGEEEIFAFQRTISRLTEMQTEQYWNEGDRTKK
# Sequence of UniProt P17707 (P17707 whole entry, looked up): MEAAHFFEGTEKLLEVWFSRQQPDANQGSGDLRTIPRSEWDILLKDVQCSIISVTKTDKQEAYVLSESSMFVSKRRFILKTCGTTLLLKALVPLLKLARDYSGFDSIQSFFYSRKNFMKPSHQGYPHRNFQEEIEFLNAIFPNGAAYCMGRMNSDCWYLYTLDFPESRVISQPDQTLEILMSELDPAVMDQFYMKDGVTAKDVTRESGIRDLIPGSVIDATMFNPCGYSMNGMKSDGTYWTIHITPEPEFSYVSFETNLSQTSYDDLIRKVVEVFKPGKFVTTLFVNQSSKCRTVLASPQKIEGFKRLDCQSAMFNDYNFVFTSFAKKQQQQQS
# Sequence of UniProt P98196 (P98196 whole entry, looked up): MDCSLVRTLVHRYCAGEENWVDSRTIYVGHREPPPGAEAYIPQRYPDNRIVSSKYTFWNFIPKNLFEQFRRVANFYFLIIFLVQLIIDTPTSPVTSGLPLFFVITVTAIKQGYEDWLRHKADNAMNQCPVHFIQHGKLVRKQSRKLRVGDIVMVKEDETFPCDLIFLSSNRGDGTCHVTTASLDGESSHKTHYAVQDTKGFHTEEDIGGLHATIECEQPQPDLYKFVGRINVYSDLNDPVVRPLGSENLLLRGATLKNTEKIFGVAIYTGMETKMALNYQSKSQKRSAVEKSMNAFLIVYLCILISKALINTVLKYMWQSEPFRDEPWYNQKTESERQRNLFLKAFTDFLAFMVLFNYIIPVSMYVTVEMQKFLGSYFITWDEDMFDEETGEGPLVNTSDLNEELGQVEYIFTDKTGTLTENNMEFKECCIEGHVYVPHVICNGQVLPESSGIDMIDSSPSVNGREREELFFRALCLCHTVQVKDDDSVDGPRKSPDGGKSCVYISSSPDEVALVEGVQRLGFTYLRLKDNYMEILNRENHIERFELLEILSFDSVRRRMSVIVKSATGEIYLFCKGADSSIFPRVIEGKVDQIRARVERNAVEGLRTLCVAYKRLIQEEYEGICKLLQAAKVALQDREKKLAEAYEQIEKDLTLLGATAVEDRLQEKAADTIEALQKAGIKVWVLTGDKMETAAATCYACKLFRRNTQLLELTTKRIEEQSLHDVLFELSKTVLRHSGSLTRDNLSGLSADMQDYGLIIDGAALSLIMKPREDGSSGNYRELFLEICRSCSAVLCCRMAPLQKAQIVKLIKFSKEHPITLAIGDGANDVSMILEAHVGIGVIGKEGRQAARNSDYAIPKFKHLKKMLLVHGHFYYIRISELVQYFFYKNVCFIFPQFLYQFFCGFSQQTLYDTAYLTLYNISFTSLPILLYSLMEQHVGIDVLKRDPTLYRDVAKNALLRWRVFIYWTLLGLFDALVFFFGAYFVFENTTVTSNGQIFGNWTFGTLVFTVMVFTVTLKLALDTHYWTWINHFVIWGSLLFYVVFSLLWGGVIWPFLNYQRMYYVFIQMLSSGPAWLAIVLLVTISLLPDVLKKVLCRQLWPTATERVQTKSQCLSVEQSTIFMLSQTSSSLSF
# Sequence of UniProt O94973 (O94973 whole entry, looked up): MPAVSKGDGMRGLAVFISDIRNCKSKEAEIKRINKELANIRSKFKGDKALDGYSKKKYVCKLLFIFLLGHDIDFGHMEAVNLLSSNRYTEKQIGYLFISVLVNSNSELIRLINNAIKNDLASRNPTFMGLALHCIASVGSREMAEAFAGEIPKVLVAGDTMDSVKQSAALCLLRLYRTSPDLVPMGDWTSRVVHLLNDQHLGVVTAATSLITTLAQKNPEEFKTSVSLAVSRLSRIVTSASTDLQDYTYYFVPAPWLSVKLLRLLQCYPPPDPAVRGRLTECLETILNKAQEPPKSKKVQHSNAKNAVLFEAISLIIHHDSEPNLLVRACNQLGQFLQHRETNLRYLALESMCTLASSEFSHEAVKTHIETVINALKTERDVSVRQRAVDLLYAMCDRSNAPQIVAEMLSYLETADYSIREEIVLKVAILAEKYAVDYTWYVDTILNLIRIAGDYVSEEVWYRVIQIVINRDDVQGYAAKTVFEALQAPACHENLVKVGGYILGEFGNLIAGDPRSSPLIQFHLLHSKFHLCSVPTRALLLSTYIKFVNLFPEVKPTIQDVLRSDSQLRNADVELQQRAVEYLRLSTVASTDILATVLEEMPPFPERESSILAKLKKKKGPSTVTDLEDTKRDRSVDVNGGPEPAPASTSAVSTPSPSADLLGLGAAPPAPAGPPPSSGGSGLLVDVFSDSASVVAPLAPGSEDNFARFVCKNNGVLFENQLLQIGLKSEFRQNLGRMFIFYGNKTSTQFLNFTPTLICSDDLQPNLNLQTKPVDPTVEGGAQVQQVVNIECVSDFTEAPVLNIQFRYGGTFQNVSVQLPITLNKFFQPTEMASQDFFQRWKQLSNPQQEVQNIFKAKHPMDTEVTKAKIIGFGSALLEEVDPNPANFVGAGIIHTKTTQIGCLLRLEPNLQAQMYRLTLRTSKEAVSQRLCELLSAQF
# Sequence of UniProt Q9NXW9 (Q9NXW9 whole entry, looked up): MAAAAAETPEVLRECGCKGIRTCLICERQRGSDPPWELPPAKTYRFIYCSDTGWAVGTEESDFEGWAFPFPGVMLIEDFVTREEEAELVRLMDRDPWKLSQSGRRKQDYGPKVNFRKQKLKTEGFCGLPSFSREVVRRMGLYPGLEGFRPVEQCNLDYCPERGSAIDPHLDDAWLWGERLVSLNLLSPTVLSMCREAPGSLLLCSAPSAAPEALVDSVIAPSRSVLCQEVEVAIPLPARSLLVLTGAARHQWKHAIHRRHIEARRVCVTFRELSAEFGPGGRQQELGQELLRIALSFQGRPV
# Sequence of UniProt P17544 (P17544 whole entry, looked up): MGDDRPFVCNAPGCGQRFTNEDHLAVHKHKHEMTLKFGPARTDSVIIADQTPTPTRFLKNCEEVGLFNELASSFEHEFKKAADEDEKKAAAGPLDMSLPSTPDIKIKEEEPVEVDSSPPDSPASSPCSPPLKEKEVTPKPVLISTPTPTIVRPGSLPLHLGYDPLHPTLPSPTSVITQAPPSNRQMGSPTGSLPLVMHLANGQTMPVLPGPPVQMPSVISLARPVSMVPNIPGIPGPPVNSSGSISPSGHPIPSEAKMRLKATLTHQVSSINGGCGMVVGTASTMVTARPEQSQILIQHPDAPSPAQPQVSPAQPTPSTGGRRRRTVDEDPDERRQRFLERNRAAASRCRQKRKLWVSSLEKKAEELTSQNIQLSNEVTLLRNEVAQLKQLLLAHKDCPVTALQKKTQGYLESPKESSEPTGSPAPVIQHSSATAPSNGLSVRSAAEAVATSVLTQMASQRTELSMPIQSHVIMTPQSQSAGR
# Sequence of UniProt P31751 (P31751 whole entry, looked up): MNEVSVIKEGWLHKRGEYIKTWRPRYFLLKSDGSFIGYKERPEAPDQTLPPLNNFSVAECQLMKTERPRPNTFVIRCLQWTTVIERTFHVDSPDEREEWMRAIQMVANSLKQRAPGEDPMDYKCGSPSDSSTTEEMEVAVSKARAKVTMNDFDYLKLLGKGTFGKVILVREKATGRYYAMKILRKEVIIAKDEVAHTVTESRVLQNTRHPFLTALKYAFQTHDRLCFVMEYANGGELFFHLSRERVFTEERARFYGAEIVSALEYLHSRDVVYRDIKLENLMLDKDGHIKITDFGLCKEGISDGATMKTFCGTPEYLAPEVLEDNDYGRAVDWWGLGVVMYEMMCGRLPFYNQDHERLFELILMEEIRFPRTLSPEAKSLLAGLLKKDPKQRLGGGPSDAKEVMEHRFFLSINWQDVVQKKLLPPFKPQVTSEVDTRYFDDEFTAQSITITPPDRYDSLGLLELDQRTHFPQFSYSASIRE
Target,log2 fold change [1],log2 fold change (crizotinib),log2 fold change [2],log2 fold change [3],log2 fold change (duvelisib),log2 fold change (gandotinib),log2 fold change (tozasertib),log2 fold change [4],log2 fold change (doramapimod),log2 fold change (ispinesib)
ALKBH4 (UniProt Q9NXW9),0.082,-0.033,0.172,0.029,-0.068,-0.084,0.024,0.12,0.037,-0.109
AGPAT3 isoform 3 (UniProt Q9NRZ7),-0.051,-0.04,0.125,-0.074,0.005,-0.004,-0.002,0.023,0.004,-0.074
ATP7B (UniProt P35670),-0.009,-0.005,0.03,0.065,0.092,-0.141,0.033,-0.014,0.137,-0.015
ATP1A4 (UniProt Q13733),-0.013,0.091,-0.067,-0.066,0.174,-0.026,-0.053,0.038,-0.086,0.032
ACO2 (UniProt Q99798),0,-0.022,0.102,-0.085,0.03,-0.088,-0.024,0.078,-0.026,0.041
AKT2 (UniProt P31751),0.035,-0.18,-0.211,0.051,0.039,-0.233,-0.075,0.113,0.015,-0.083
ABCC5 (UniProt O15440),0.045,-0.011,0.031,0.088,0.037,-0.05,-0.023,-0.011,-0.023,-0.071
AFDN isoform 5 (UniProt P55196),0.027,-0.154,0.04,-0.094,-0.016,-0.159,-0.029,0.063,0.009,-0.002
AP2A2 isoform 2 (UniProt O94973),0.022,-0.076,-0.033,-0.186,0.009,-0.057,-0.091,-0.021,0.03,0.024
AIFM2 (UniProt Q9BRQ8),0.039,0.098,-0.013,-0.067,0.07,0.022,-0.029,-0.032,0.08,0.207 (active)
ACADM isoform 2 (UniProt P11310),0.075,0.022,0.018,-0.073,0.018,0.049,-0.022,-0.01,-0.059,0.052
ACTR1B (UniProt P42025),0,-0.009,0.156,0.072,0.009,-0.167,0.073,-0.022,0,0.124
ATP11A (UniProt P98196),0.017,0.042,0.032,-0.103,-0.025,0.027,-0.017,-0.055,0.018,0.092
ADD2 (UniProt P35612),0.021,-0.005,0.022,-0.052,0.017,-0.042,-0.057,-0.029,0.016,0.088
ATAD3A isoform 2 (UniProt Q9NVI7),0.003,-0.191,-0.052,0.101,-0.083,0.032,0.005,0.075,0.057,-0.348 (active)
APLP2 (UniProt Q06481),0,0.032,-0.012,-0.035,0.088,0.117,0.103,-0.049,0.049,0.16

Target,log2 fold change [1],log2 fold change (crizotinib),log2 fold change [2],log2 fold change [3],log2 fold change (duvelisib),log2 fold change (gandotinib),log2 fold change (tozasertib),log2 fold change [4],log2 fold change (doramapimod),log2 fold change (ispinesib)
BZW2 (UniProt Q9Y6E2),0.006,-0.146,0.096,-0.037,-0.001,-0.218,0.011,0.047,-0.047,-0.072
ATP6AP1 (UniProt Q15904),-0.006,-0.134,-0.161,0.146,-0.056,-0.03,0.028,0.055,0.045,-0.317 (active)
BECN1 (UniProt Q14457),0.141,-0.126,0.043,0.093,0.283 (active),0.138,0.034,-0.066,-0.004,-0.019
BRD2 isoform 2 (UniProt P25440),0.618,0.006,,-0.065,0.295,-0.089,0.168,-0.083,0.064,
ADRM1 (UniProt Q16186),0.006,-0.109,-0.028,0.138,-0.036,-0.056,-0.028,0.069,0.041,-0.05
AFG1L (UniProt Q8WV93),-0.04,-0.027,0.074,0.001,0.078,,-0.147,-0.019,0.002,-0.253
ATF7 isoform 6 (UniProt P17544),-0.131,0.061,0.02,-0.088,-0.093,,-0.032,-0.054,0.158,0.223
APOH (UniProt P02749),-0.22,-0.179,,-0.071,-0.017,-0.747,-0.125,0.458,-0.108,-0.595
BRD3 (UniProt Q15059),0.117,0.109,,-0.02,0.193,-0.081,-0.027,-0.037,-0.083,-0.03
ATG9A (UniProt Q7Z3C6),0.074,-0.11,0.036,0.036,0.042,-0.062,0.012,0.069,-0.016,-0.239 (active)
AP2M1 (UniProt Q96CW1),0.018,-0.066,-0.04,-0.193,-0.036,-0.002,-0.09,-0.007,0.029,0.044
BAD (UniProt Q92934),0.171,0.076,0.076,-0.036,0.081,0.018,,-0.033,0.003,0.025
ATP12A isoform 2 (UniProt P54707),0.02,0.162,0.138,-0.087,0.067,-0.047,-0.027,-0.056,-0.004,0.137
AMD1 (UniProt P17707),-0.058,0.059,0.035,,,0.043,0.105,,-0.07,0.008
ABCA4 (UniProt P78363),0.286,0.035,0.036,0.019,,0.452,-0.055,,0.004,-0.119
